TMEM16A inh – inhibitors of mouse TMEM16A calcium-activated chloride channel | HEK293 TMEM16A/YFP iodide influx fluorescence, ionomycin | normalized B-score (activity score, 25-100; higher = stronger inhibition) at 10 µM | 310,000 compounds, 1.2% hits | AID 588511;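 active = ratio plate-corrected score three or more library SD toward inhibition, starting fluorescence score within five deviations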;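 also: score derived from kinetic fluorescence span divided by baseline fluorescence per well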
Kir21 inh – Kir2.1 (mouse) channel inhibition; 310,000 compounds, 0.85% hits; HEK293-Kir2.1, FluxOR thallium flux fluorescence; active compounds read low; B-score at 10 µM; AID 1672;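 active = fluorescence ratio B-score at or below minus 3 SD of library scores, with starting-brightness B-score within 2 SD, cut at about -4.2 in these data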;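 also: channel flux triggered by added potassium and thallium sulfate stimulus; B-score of peak minus minimum fluorescence over baseline after thallium stimulus; more negative B-score means stronger Kir2.1 block with less thallium influx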
ANO1 activ – activators or potentiators of mouse TMEM16A chloride channel. Q8BHY3. HEK293 TMEM16A/YFP-H148Q/I152L, iodide quench fluorescence; active compounds read low. B-score at 10 µM. 340,000 compounds, 0.3% hits. AID 623877;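 active = fluorescence-ratio B-score plate-corrected deviation score at least 3 library SD below zero, with starting fluorescence score within 5 deviations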;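 also: channel opened by trigger with iodide after compound preincubation; score built on the fluorescence ratio of max minus min over baseline; more negative score means more quench and so TMEM16A activation or potentiation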
CHT inh – inhibitors of human choline transporter CHT. CHT-expressing cells, membrane potential dye, choline response; active compounds read low. B-score at 10 µM. 310,000 compounds, 0.86% hits. Q9GZV3;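 active = B-score over 3 SD under the library average, and starting fluorescence ratio not unusually high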;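 also: choline stimulus applied at its EC90 after an EC20 pre-addition; B-score computed on integrated fluorescence ratio after choline addition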
Rce1 inhib – yeast Ras-converting enzyme inhibition; Q03530; yeast membranes, quenched prenylated peptide cleavage fluorescence; calls only; 290,000 compounds, 0.27% hits; AID 2563;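 active = fall in fluorescence gain of 50% or more versus controls, with final raw signal at or below 3038400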;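 also: plate controls were neutral control wells for no effect and wells lacking membranes for full effect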
Target sequence (Q03530 whole entry, looked up): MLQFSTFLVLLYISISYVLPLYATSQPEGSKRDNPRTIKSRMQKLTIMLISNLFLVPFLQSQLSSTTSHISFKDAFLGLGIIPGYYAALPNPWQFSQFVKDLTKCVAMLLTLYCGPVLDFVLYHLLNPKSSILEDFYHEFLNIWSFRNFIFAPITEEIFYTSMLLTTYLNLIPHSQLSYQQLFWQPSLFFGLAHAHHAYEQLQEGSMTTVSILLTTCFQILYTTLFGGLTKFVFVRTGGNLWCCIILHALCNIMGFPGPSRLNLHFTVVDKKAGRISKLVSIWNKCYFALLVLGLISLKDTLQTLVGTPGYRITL
CHT allo act – human CHT allosteric activation | Q9GZV3 | 310,000 compounds, 0.49% hits | CHT-expressing cells, membrane potential dye, choline EC20; active compounds read high; LV-AA mutant CHT in HEK293 cells | B-score at 10 µM;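 active = initial fluorescence not abnormally high and integrated response B-score, plate-corrected, over 3 SD above library mean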
The depositor's hits bear a star. A selection: hits, their analogues and other compounds. The true share with any hit is near 3.2%.

What do the screens show for `N#Cc1ccc(NC(=O)CCc2nc3ccccc3s2)cc1`?
TMEM16A inh: inactive; Kir21 inh: -0.14; ANO1 activ: inactive; CHT inh: inactive; Rce1 inhib: inactive; CHT allo act: inactive

What do the screens show for `Cc1ccc2c(COC(=O)c3ccccc3F)cc(=O)oc2c1`?
TMEM16A inh: inactive; Kir21 inh: 2.47; ANO1 activ: inactive; CHT inh: inactive; Rce1 inhib: inactive; CHT allo act: inactive

How did Cc1cc(C(=O)COC(=O)c2ccc(O)cc2)c(C)n1-c1ccccc1F do in these assays?
TMEM16A inh: inactive; Kir21 inh: 0.56; ANO1 activ: -28.9*; CHT inh: inactive; Rce1 inhib: inactive; CHT allo act: inactive

What do the screens show for `COC(=O)Cc1cc(=O)n2[nH]c(C)c(-c3ccccc3)c2n1`?
TMEM16A inh: inactive; Kir21 inh: -0.7; ANO1 activ: inactive; CHT inh: inactive; Rce1 inhib: inactive; CHT allo act: inactive

Results for O=C(CCCCCn1c(SCc2ccncc2)nc2ccccc2c1=O)NCc1ccco1 ?
TMEM16A inh: inactive; Kir21 inh: -4.34*; ANO1 activ: inactive; CHT inh: inactive; CHT allo act: inactive

How did COc1ccc(C2CC(c3cccs3)=NN2C(=O)CSc2nc(=O)n3cc(C)ccc3n2)cc1 (stereo not drawn) do in these assays?
TMEM16A inh: inactive; Kir21 inh: -0.8; ANO1 activ: inactive; CHT inh: inactive; Rce1 inhib: inactive; CHT allo act: inactive

How did O=C(C1=C[C@H](C2CCCCC2)C[C@H](OCc2ccc(CO)cc2)O1)N1CCN(Cc2ccc3c(c2)OCO3)CC1 do in these assays?
TMEM16A inh: inactive; Kir21 inh: -0.52; ANO1 activ: inactive; CHT inh: inactive; Rce1 inhib: inactive; CHT allo act: inactive

What do the screens show for `CC(C)C[C@H](NC(=O)c1nc[nH]c1C(=O)N1CCNCC1)C(=O)OCc1ccccc1`?
TMEM16A inh: inactive; Kir21 inh: 1.22; ANO1 activ: inactive; CHT inh: inactive; Rce1 inhib: active; CHT allo act: inactive

Results for CN(C)S(=O)(=O)c1cc(NC(=O)COC(=O)c2nc(Cl)ccc2Cl)ccc1Cl ?
ANO1 activ: inactive

What do the screens show for `CCCCN(CCCC)C(=O)c1cc(Cl)ccc1[N+](=O)[O-]`?
TMEM16A inh: inactive; Kir21 inh: -6.97*; ANO1 activ: inactive; CHT inh: inactive; Rce1 inhib: inactive; CHT allo act: inactive

How did Cc1ccc(S(=O)(=O)/N=C2/NC(=O)/C(=C/c3cc([N+](=O)[O-])ccc3O)S2)cc1 do in these assays?
TMEM16A inh: inactive; Kir21 inh: -1.7; ANO1 activ: inactive; CHT inh: inactive; Rce1 inhib: inactive; CHT allo act: inactive

What do the screens show for `CN1CCN(Cc2ccc(-c3ccc(Cl)cc3)o2)CC1`?
TMEM16A inh: inactive; Kir21 inh: -4.66*; ANO1 activ: inactive; CHT inh: inactive; Rce1 inhib: inactive; CHT allo act: inactive

How did CN(Cc1ccccc1F)C(=O)c1sccc1-c1ccccc1 do in these assays?
TMEM16A inh: inactive; Kir21 inh: -11.8*; ANO1 activ: inactive; CHT inh: inactive; Rce1 inhib: inactive; CHT allo act: inactive

Results for C=CCn1c(SCC(=O)NCC)nc2sc3c(c2c1=O)CCC3 ?
TMEM16A inh: inactive; Kir21 inh: 0.44; ANO1 activ: inactive; CHT inh: inactive; Rce1 inhib: inactive; CHT allo act: inactive

Results for N=c1c2c(ncn1Cc1ccco1)Oc1ccc3ccccc3c1C2c1ccccc1 (stereo not drawn) ?
TMEM16A inh: inactive; Kir21 inh: -1.29; ANO1 activ: inactive; CHT inh: inactive; Rce1 inhib: active; CHT allo act: inactive

What do the screens show for `CN1CCN(C(=O)c2ccc(-c3cccs3)s2)CC1`?
TMEM16A inh: inactive; Kir21 inh: -0.97; ANO1 activ: inactive; CHT inh: inactive; Rce1 inhib: active; CHT allo act: inactive

How did O=c1c2ccccc2nc(/C=C/c2cc(Br)ccc2O)n1CCCO do in these assays?
TMEM16A inh: inactive; Kir21 inh: 1.33; ANO1 activ: inactive; CHT inh: inactive; Rce1 inhib: inactive; CHT allo act: inactive

High-throughput results: PubChem, several laboratories
